This is part of a sample that, as a whole, favours compounds with a hit. Of some 83,000 tested, about 20% had one in any assay.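 The test compound was applied at a single concentration to cells in 96-well plates for 48 hours, and percent growth was recorded.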 Unmarked numbers belong to inactive results. Active and inactive are the calls of the source. The calls were made as follows: active = growth percent below 10; inactive = the rest.
Experiments:
Assay in all cases: NCI-60 one-dose screen, 48 h (100 = growth as untreated, 0 = no growth, -100 = all killed)
Conditions in all cases: 10 µM unless noted
[1] = test system: NCI-H23 lung
[2] = test system: NCI-H226 lung
[3] = test system: NCI-H322M lung
[4] = test system: HOP-62 NSCLC
[5] = test system: NCI-H460 lung
[6] = test system: HOP-92 NSCLC
[7] = test system: NCI-H522 lung
[8] = test system: A549/ATCC NSCLC
[9] = test system: 786-0 renal
[10] = test system: COLO 205 colon
[11] = test system: DU-145 prostate
[12] = test system: K-562 leukemia
[13] = test system: MALME-3M melanoma
[14] = test system: MDA-MB-231 breast
[15] = test system: RXF 393 renal
[16] = test system: SF-268 CNS
[17] = test system: SF-295 CNS
[18] = test system: SF-539 CNS
[19] = test system: UACC-257 melanoma
[20] = test system: M14 melanoma

SMILES	growth [1]	growth [2]	growth [3]	growth [4]	growth [5]	growth [6]	growth [7]	growth [8]	growth [9]	growth [10]	growth [11]	growth [12]	growth [13]	growth [14]	growth [15]	growth [16]	growth [17]	growth [18]	growth [19]	growth [20]
CCC(C)/C(=C\C#N)NCCCN/C(=C/C#N)C(C)CC (configuration not stated)	97.3%	103%	103%	106%	116%	86.5%	83.5%	103%	98.1%	111%	122%	98.8%	108%	103%	115%	113%	105%	97.1%	106%	96.1%
N[C@@H]1CCN(C(=O)c2cc3cc(Cl)c(F)c(F)c3[nH]2)C1	92.8%	75%	87.1%	84.4%	99.8%	74.1%	80.1%	93.6%	86.6%	110%	102%	83.4%	97.8%	79.6%	87.1%	79.8%	94.9%	86.8%	99.7%	89.8%
COc1ccc(S(=O)(=O)n2cc(C(=O)C(=O)Nc3ccncc3)c3ccccc32)cc1F	65.2%	82.9%	88.6%	61.4%	69.5%	62.1%	65.3%	71%	84.7%	94%	86.4%	58.8%	76.4%	57.1%	90.9%	81.7%	43.2%	69.1%	105%	93.2%
O=C(Nc1ccncc1)C(=O)c1cn(S(=O)(=O)c2ccccc2F)c2ccccc12	25.9%	56.8%	97.2%	38.4%	75.8%	24.6%	-24.6% (active)	71.8%	36.9%	103%	24.9%	22.8%	41.2%	39.9%	28.6%	42.2%	22.5%	6.94% (active)	63.1%	14.8%
COc1ccc(-c2c(N)n[nH]c2-c2cc(OC)c(OC)c(OC)c2)cc1	36.9%	82.7%	43.9%	41.1%	6.89% (active)	70.1%	-21.3% (active)	25.9%	33.7%	4.54% (active)	11%	19.3%	39.3%	28%	-1.72% (active)	34.9%	12.8%	1.66% (active)	59.2%	5.82% (active)
CN(C)CCN1C(=O)c2ccc3c4c(ccc(c24)C1=O)C(=O)N(CCN=C=S)C3=O	-61.7% (active)	-94.7% (active)	-94.1% (active)	-96.3% (active)	-43.5% (active)	-79.5% (active)	-93.8% (active)	-52.8% (active)	-81.3% (active)	-87.9% (active)	-97.1% (active)	-29.7% (active)	-63.7% (active)	-84.5% (active)	-98.5% (active)	-89% (active)	-71.7% (active)	-81.7% (active)	-95.3% (active)	-77.5% (active)
Cn1cc(-c2cnc3ccc(NC(=O)Nc4ccc(F)c(Br)c4)cc3n2)cn1	32%	16.7%	46.3%	0.864% (active)	32.4%	-15.5% (active)	8.07% (active)	22.5%	38.7%	1.03% (active)	39.4%	11.2%	35.9%	23.4%	-22.3% (active)	49.6%	-3.9% (active)	52.9%	47.6%	4.13% (active)
COc1cc(Cn2cc3c(c2)-c2oncc2CC3)cc(OC)c1OC	15.7%	17.7%	-2.65% (active)	42.1%	3.87% (active)	56.4%	-20% (active)	29.6%	12.8%	-67.2% (active)	-11% (active)	12%	56.5%	28.9%	46.1%	18.4%	-3.52% (active)	–	81.2%	10.7%
C=CCn1c2ccccc2c2c3c(c4c5ccccc5n(CC=C)c4c21)C(=O)N(O)C3=O	24.2%	-97.9% (active)	52.8%	-1.11% (active)	8.86% (active)	77.2%	-62.5% (active)	37.7%	15.1%	56.5%	24.9%	27.3%	96.1%	39.4%	42.2%	33.7%	16.2%	2.86% (active)	–	17.2%
CCOC(=O)c1ccc(NC(=O)N2CC(C)OC(C)C2)cc1 (configuration not stated)	92%	98.1%	111%	91.7%	104%	81.2%	94.6%	106%	98.6%	116%	111%	89.9%	101%	96.5%	98.6%	106%	98.5%	95.8%	106%	107%
Cc1ccc(-c2nc(C#N)c(S(=O)(=O)n3nc(-c4ccccc4)cc3N)o2)cc1	97.4%	78.3%	97.3%	87.6%	109%	89.1%	-12% (active)	94.4%	84%	-44.1% (active)	105%	13.3%	-34.9% (active)	89%	85%	101%	104%	97%	92.1%	83%
O=C(/C=C/c1cc(-c2ccc3c(c2)OCO3)n[nH]1)c1ccc2c(c1)OCO2	94.6%	89.4%	86.6%	96.9%	97.5%	77.7%	72%	90.7%	99.2%	97.7%	104%	82.6%	106%	92.4%	94.4%	93.3%	97%	–	96.1%	99.6%
COc1cc(NC(N)=NCCC(C)(C)c2ccc(C(F)(F)F)cc2)ncc1C#N	6.42% (active)	55.5%	36.1%	54.5%	6.06% (active)	-3.76% (active)	16.8%	27.2%	36%	-83.6% (active)	39.6%	-18.1% (active)	-77.9% (active)	26%	33.4%	44.1%	25.9%	61.1%	-0.602% (active)	-73.7% (active)

From PubChem BioAssay (NCI)
